Source: ChEMBL document CHEMBL3988442, “University of Dundee, Small-Polar-MMV Screening Library” (2021)

Molecular target: T1, Aspartate--tRNA(Asp/Asn) ligase (Mycobacterium tuberculosis (strain ATCC 25618 / H37Rv)) (UniProt P9WFW3); note: in the data most compounds retested in dose-response had high values
T1 sequence (whole entry): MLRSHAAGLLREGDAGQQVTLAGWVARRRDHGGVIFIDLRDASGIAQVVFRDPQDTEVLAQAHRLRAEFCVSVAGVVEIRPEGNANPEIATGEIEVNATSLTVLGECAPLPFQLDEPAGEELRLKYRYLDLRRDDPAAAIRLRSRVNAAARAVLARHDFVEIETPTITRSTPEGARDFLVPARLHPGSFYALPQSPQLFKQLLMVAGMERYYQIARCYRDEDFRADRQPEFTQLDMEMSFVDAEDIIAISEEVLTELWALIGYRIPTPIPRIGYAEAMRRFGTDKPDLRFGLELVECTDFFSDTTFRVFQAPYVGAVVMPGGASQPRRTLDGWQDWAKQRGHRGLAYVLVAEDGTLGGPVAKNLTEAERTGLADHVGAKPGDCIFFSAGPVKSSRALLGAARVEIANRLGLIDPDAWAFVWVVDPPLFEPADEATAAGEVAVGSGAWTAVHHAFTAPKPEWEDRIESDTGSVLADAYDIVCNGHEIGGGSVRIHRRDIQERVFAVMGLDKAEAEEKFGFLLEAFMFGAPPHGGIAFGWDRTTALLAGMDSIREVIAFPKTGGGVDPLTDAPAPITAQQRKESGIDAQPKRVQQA
Test: Assay for Asp RNA synthetase-1 from Mycobacterium tuberculosis
Assay type: functional
Design: scale not given: direction of the effect not stated beside the values
Settings: 30 µM

Row | Structure (SMILES) | Percent Effect [%]
1 | COc1ccc(C2=CCN(C(=O)C3CCCN(C(N)=O)C3)CC2)cc1 (stereo not given) | 1.94
2 | Cc1ccccc1CN(C)Cc1nc2c(cnn2C)c(=O)[nH]1 | 0.633
3 | c1cc(-c2cnccn2)cc(-c2ccn(CCN3CCCC3)n2)c1 | 1.97
4 | CC(C)c1nccn1-c1cccc(C2CCCN(C3CCCC3)C2)n1 (stereo not given) | 3.46
5 | O=C([C@H]1C[C@H]2OCC[C@H]2N(CCc2ccccc2)C1)N1CCCCO1 | 0.871
6 | Cc1ccc(NC(=O)c2cc(S(=O)(=O)N3CCCCC3)c[nH]2)cc1F | 1.97
7 | Oc1nc(N2CCOCC2)nc2c1CCN(Cc1cccnc1)CC2 | 0.849
8 | CCc1csc(C2CCCN(C(=O)c3ccc(OC)nn3)C2)n1 (stereo not given) | -3.92
9 | Cc1cc(C)n(CC2CN(Cc3nc(-c4ccoc4)no3)CCO2)n1 (stereo not given) | 5.71
10 | Cn1c(C(F)(F)F)nn(CCNC(=O)CSCc2ccccc2)c1=O | -5.63
11 | COc1ccccc1C1CNC(=O)c2nc(-c3ncc[nH]3)[nH]c2C1 (stereo not given) | 2.38
12 | CC(=O)N1CCN(C(=O)CCCc2nc(C(C)C)no2)CC1 | 5.17
13 | COc1ccc(CS(=O)(=O)CC(=O)NCc2ccccc2F)cc1F | 5.03
14 | CCn1cnnc1C1CCN(C(=O)C(OC)c2ccccc2)CC1 (stereo not given) | -2.71
15 | COc1ccc2c(c1)OC1(CCN(Cc3ccc(F)cc3)CC1)CC2=O | -5.55
16 | C=C(C)CN(Cc1cccc(O)c1)C1CCC(O)CC1 (stereo not given) | 5.8
17 | O=C(NS(=O)(=O)c1ccc2c(c1)OCCO2)c1ccc(Br)cc1F | 1.56
18 | CC(C)CN1CCC2(CCN(Cc3ccsc3)CC2)C1=O | -5.3
19 | c1cnc(N2CCC3(CC2)CN(CC2CC2)c2ccccc23)nc1 | 3.62
20 | O=C(NCCCn1nc2ccccn2c1=O)NC1CCC(O)CC1 (stereo not given) | 4.86

Row | Structure (SMILES) | Percent Effect [%]
21 | Cc1nc(CN2C[C@@H]3CN(C(=O)c4cccn4C)C[C@@H]3C2=O)cs1 | -0.382
22 | Cc1nn(C)c(C)c1CNCc1ccc(N2CCOCC2)nc1 | 2.11
23 | CC1CCCN(Cc2csc(-c3ncccn3)n2)CC1 (stereo not given) | -2.94
24 | COc1cccc(CN2C[C@@H]3COC[C@]3(COCc3ccncc3)C2)c1 | 2.95
25 | CC(C)CN1CCN(C(=O)NCc2cccnc2-n2cccn2)CC1 | -1.98
26 | N#Cc1ccc(S(=O)(=O)NC(=O)C2CC2)c(C(F)(F)F)c1 | 4.77
27 | COc1ccc(C(O)CNC(=O)Nc2cc(C)nn2C)cc1 (stereo not given) | -1.41
28 | CC(C)c1csc(C2CCCN(C(=O)c3ccc(=O)n(C)n3)C2)n1 (stereo not given) | -1.11
29 | O=C(NCCOc1ccc(F)c(F)c1)NCc1cccc(CO)c1 | 0.257
30 | CN(CCN1CCCCC1)C(=O)c1cc(CN2CCOCC2)on1 | 5.72
31 | Cc1cnn(CC2CCCCN2Cc2nc(-c3ccoc3)no2)c1 (stereo not given) | 2.91
32 | COc1ccc(CCN2CCN(C(=O)c3scnc3C)CC2)cc1 | 0.928
33 | NC(=O)C1CN(C(=O)Nc2ccccc2SC(F)(F)F)CCO1 (stereo not given) | -5.1
34 | CCCc1n[nH]c(C2CN(C(=O)C3=COCCC3)CCO2)n1 (stereo not given) | -5.39
35 | Cc1ccc(N2CCCN(C(=O)c3cc(Cl)c[nH]3)CC2)nn1 | -1.03
36 | Cc1cnn(CCNCC(=O)NCC2(c3ccccc3)CCC2)c1 | 4.12
37 | NC[C@H]1CC[C@H](C(NC(=O)c2ccccc2)c2ccccn2)CC1 (stereo not given in full) | 1.63
38 | COc1ccc(NC(=O)Cn2nc(C)ccc2=O)cc1OC | -0.697
39 | Cc1nn(C)c(Cl)c1C1CCCN1CCc1ccccn1 (stereo not given) | 1.79
40 | CCN(CC1CCOC1)C(=O)c1ccccc1N1CCOCC1 (stereo not given) | -0.562

Molecular target: Shiga toxin 2 (Escherichia coli O157:H7) (UniProt P09385+P09386)
Test: E. coli 0.157:H7 Shiga Toxin SOP - stx2 screening assay
Assay type: functional
Design: scale not given: direction of the effect not stated beside the values
Settings: 30 µM

Row | Structure (SMILES) | Percent Effect [%]
41 | COc1ccc(C2=CCN(C(=O)C3CCCN(C(N)=O)C3)CC2)cc1 (stereo not given) | 26.5
42 | Cc1ccccc1CN(C)Cc1nc2c(cnn2C)c(=O)[nH]1 | -4.87
43 | c1cc(-c2cnccn2)cc(-c2ccn(CCN3CCCC3)n2)c1 | -29.3
44 | CC(C)c1nccn1-c1cccc(C2CCCN(C3CCCC3)C2)n1 (stereo not given) | 3.04
45 | O=C([C@H]1C[C@H]2OCC[C@H]2N(CCc2ccccc2)C1)N1CCCCO1 | 6.49
46 | Cc1ccc(NC(=O)c2cc(S(=O)(=O)N3CCCCC3)c[nH]2)cc1F | 17.8
47 | Oc1nc(N2CCOCC2)nc2c1CCN(Cc1cccnc1)CC2 | -13.5
48 | CCc1csc(C2CCCN(C(=O)c3ccc(OC)nn3)C2)n1 (stereo not given) | 14.7
49 | Cc1cc(C)n(CC2CN(Cc3nc(-c4ccoc4)no3)CCO2)n1 (stereo not given) | 28.8
50 | Cn1c(C(F)(F)F)nn(CCNC(=O)CSCc2ccccc2)c1=O | 4.5
51 | COc1ccccc1C1CNC(=O)c2nc(-c3ncc[nH]3)[nH]c2C1 (stereo not given) | -14.6
52 | CC(=O)N1CCN(C(=O)CCCc2nc(C(C)C)no2)CC1 | -7.36
53 | COc1ccc(CS(=O)(=O)CC(=O)NCc2ccccc2F)cc1F | -1.34
54 | CCn1cnnc1C1CCN(C(=O)C(OC)c2ccccc2)CC1 (stereo not given) | 9.67
55 | COc1ccc2c(c1)OC1(CCN(Cc3ccc(F)cc3)CC1)CC2=O | 17.6
56 | C=C(C)CN(Cc1cccc(O)c1)C1CCC(O)CC1 (stereo not given) | 18.1
57 | O=C(NS(=O)(=O)c1ccc2c(c1)OCCO2)c1ccc(Br)cc1F | 8.44
58 | CC(C)CN1CCC2(CCN(Cc3ccsc3)CC2)C1=O | -18.6
59 | c1cnc(N2CCC3(CC2)CN(CC2CC2)c2ccccc23)nc1 | -25
60 | O=C(NCCCn1nc2ccccn2c1=O)NC1CCC(O)CC1 (stereo not given) | -44.5

Row | Structure (SMILES) | Percent Effect [%]
61 | Cc1nc(CN2C[C@@H]3CN(C(=O)c4cccn4C)C[C@@H]3C2=O)cs1 | -4.43
62 | Cc1nn(C)c(C)c1CNCc1ccc(N2CCOCC2)nc1 | -24.1
63 | CC1CCCN(Cc2csc(-c3ncccn3)n2)CC1 (stereo not given) | -26.7
64 | COc1cccc(CN2C[C@@H]3COC[C@]3(COCc3ccncc3)C2)c1 | 5.94
65 | CC(C)CN1CCN(C(=O)NCc2cccnc2-n2cccn2)CC1 | -22.5
66 | N#Cc1ccc(S(=O)(=O)NC(=O)C2CC2)c(C(F)(F)F)c1 | 9.71
67 | COc1ccc(C(O)CNC(=O)Nc2cc(C)nn2C)cc1 (stereo not given) | 26.8
68 | CC(C)c1csc(C2CCCN(C(=O)c3ccc(=O)n(C)n3)C2)n1 (stereo not given) | -6.52
69 | O=C(NCCOc1ccc(F)c(F)c1)NCc1cccc(CO)c1 | -6.88
70 | CN(CCN1CCCCC1)C(=O)c1cc(CN2CCOCC2)on1 | -1.02
71 | Cc1cnn(CC2CCCCN2Cc2nc(-c3ccoc3)no2)c1 (stereo not given) | 26.6
72 | COc1ccc(CCN2CCN(C(=O)c3scnc3C)CC2)cc1 | 0.201
73 | NC(=O)C1CN(C(=O)Nc2ccccc2SC(F)(F)F)CCO1 (stereo not given) | -11.7
74 | CCCc1n[nH]c(C2CN(C(=O)C3=COCCC3)CCO2)n1 (stereo not given) | 19
75 | Cc1ccc(N2CCCN(C(=O)c3cc(Cl)c[nH]3)CC2)nn1 | -26.5
76 | Cc1cnn(CCNCC(=O)NCC2(c3ccccc3)CCC2)c1 | 22.9
77 | NC[C@H]1CC[C@H](C(NC(=O)c2ccccc2)c2ccccn2)CC1 (stereo not given in full) | -25.2
78 | COc1ccc(NC(=O)Cn2nc(C)ccc2=O)cc1OC | -5.66
79 | Cc1nn(C)c(Cl)c1C1CCCN1CCc1ccccn1 (stereo not given) | -0.4
80 | CCN(CC1CCOC1)C(=O)c1ccccc1N1CCOCC1 (stereo not given) | 23.4
